From the supplement of paper PMC10037445
Over roughly 2,900 compounds, “NF-kB SEAP reporter activity, fold change vs agonist alone” has its median near 0.99; the highest 2% begin near 2.6. This excerpt belongs to a sample that is enriched for the highest values.

Key:
[1] = tested on: RAW-Dual; assay: NF-kB SEAP reporter activity, fold change vs agonist alone; cytotoxicity flag (confluency mask): not cytotoxic; higher = enhanced NF-kB activity
Method in brief: (§1)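 Reporter activity is given as fold change relative to agonist-alone wells. To measure it, 50 nL of library stock was pin-tooled onto RAW-Dual macrophages (50,000 cells/well, DMEM, 384-well plates), a PRR agonist followed 1 h later, and cells stayed at 37 °C, 5% CO2. Twenty hours on, supernatant was assayed for IRF (QuantiLuc luminescence) and NF-κB (QuantiBlue, 620 nm absorbance), and wells under 70% of agonist-control IncuCyte confluency in both mask sets were marked cytotoxic.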

[2] = tested on: RAW-Dual; assay: NF-kB SEAP reporter activity, fold change vs agonist alone; higher = enhanced NF-kB activity
Method in brief: as §1

[3] = tested on: RAW-Dual; assay: NF-kB SEAP reporter activity, fold change vs agonist alone; cytotoxicity flag (confluency mask): cytotoxic (confluency <70% of control); higher = enhanced NF-kB activity
Method in brief: as §1

[4] = agonist: ODN 1826 (TLR9) 0.5 ug/mL
[5] = agonist: Pam2CSK4 (TLR2/6) 0.1 ug/mL
[6] = agonist: Pam3CSK4 (TLR2/1) 0.1 ug/mL
[7] = library stock concentration (final ~1000-fold dilution): 10 mM water, cytotoxicity flag (confluency mask): not cytotoxic, agonist: Imiquimod (TLR7) […]
[8] = library stock concentration (final ~1000-fold dilution): 10 mM water, cytotoxicity flag (confluency mask): not cytotoxic, agonist: MPLA (TLR4) […]
[9] = library stock concentration (final ~1000-fold dilution): 10 mM, cytotoxicity flag (confluency mask): not cytotoxic, agonist: Imiquimod (TLR7) […]
[10] = library stock concentration (final ~1000-fold dilution): 10 mM, cytotoxicity flag (confluency mask): not cytotoxic, agonist: MPLA (TLR4) […]
[11] = library stock concentration (final ~1000-fold dilution): 10 mM, cytotoxicity flag (confluency mask): cytotoxic (confluency <70% of control), agonist: Imiquimod (TLR7) […]
[12] = library stock concentration (final ~1000-fold dilution): 10 mM, cytotoxicity flag (confluency mask): cytotoxic (confluency <70% of control), agonist: MPLA (TLR4) […]

## CC(O)C1C(=O)N2C(C(=O)O)=C(SCCNC=N)CC12.O (stereo not given) (library stock concentration (final ~1000-fold dilution): 10 mM water)
[1]; agonist: LPS (TLR4) 0.1 ug/mL
  NF-kB SEAP reporter activity: 1.41
[1]; [4]
  NF-kB SEAP reporter activity: 1.16
[1]; [5]
  NF-kB SEAP reporter activity: 1.23
[1]; [6]
  NF-kB SEAP reporter activity: 1.07

## CC(O)C1C(=O)N2C(C(=O)O)=C(SCCNC=N)CC12.O (stereo not given)
[2]; [7]
  NF-kB SEAP reporter activity: 0.896
[2]; [8]
  NF-kB SEAP reporter activity: 1.02

## CCCn1c(NC(=O)c2cccc(C(N)=O)c2)nc2ccccc21
[2]; [9]
  NF-kB SEAP reporter activity: 0.36
[2]; [10]
  NF-kB SEAP reporter activity: 0.54

## CCCn1c(NC(=O)c2cccc(C(N)=O)c2)nc2ccccc21 (library stock concentration (final ~1000-fold dilution): 10 mM)
[1]; agonist: LPS (TLR4) 0.1 ug/mL
  NF-kB SEAP reporter activity: 0.482
[1]; [4]
  NF-kB SEAP reporter activity: 0.333
[1]; [5]
  NF-kB SEAP reporter activity: 0.143
[1]; [6]
  NF-kB SEAP reporter activity: 0.205

## COc1ccc(N2C(=O)/C(=C/c3ccc([N+](=O)[O-])s3)SC2=S)cc1 (library stock concentration (final ~1000-fold dilution): 10 mM)
[3]; agonist: LPS (TLR4) 0.1 ug/mL
  NF-kB SEAP reporter activity: 0.439
[3]; [4]
  NF-kB SEAP reporter activity: 2.23
[3]; [5]
  NF-kB SEAP reporter activity: 0.267
[3]; [6]
  NF-kB SEAP reporter activity: 0.382

## COc1ccc(N2C(=O)/C(=C/c3ccc([N+](=O)[O-])s3)SC2=S)cc1
[2]; [11]
  NF-kB SEAP reporter activity: 1.65
[2]; [12]
  NF-kB SEAP reporter activity: 1.63

## CC(NC(=O)/C(C#N)=C/c1cccc(Br)n1)c1ccccc1 (stereo not given)
[2]; [11]
  NF-kB SEAP reporter activity: 0.268
[2]; [12]
  NF-kB SEAP reporter activity: 0.204

## CC(NC(=O)/C(C#N)=C/c1cccc(Br)n1)c1ccccc1 (stereo not given) (library stock concentration (final ~1000-fold dilution): 10 mM)
[3]; agonist: LPS (TLR4) 0.1 ug/mL
  NF-kB SEAP reporter activity: 0.233
[3]; [4]
  NF-kB SEAP reporter activity: 0.186
[3]; [5]
  NF-kB SEAP reporter activity: 0.0992
[3]; [6]
  NF-kB SEAP reporter activity: 0.136

## CCC1OC(=O)C(C)(F)C(=O)C(C)C(OC2OC(C)CC(N(C)C)C2O)C(C)(OC)CC(C)C(=O)C(C)C2N(CCCCn3cc(-c4cccc(N)c4)nn3)C(=O)OC12C (stereo not given)
[2]; [10]
  NF-kB SEAP reporter activity: 1.53

## CCC1OC(=O)C(C)(F)C(=O)C(C)C(OC2OC(C)CC(N(C)C)C2O)C(C)(OC)CC(C)C(=O)C(C)C2N(CCCCn3cc(-c4cccc(N)c4)nn3)C(=O)OC12C (stereo not given) (library stock concentration (final ~1000-fold dilution): 10 mM)
[1]; agonist: LPS (TLR4) 0.1 ug/mL
  NF-kB SEAP reporter activity: 1.47
[1]; [4]
  NF-kB SEAP reporter activity: 0.196
[1]; [5]
  NF-kB SEAP reporter activity: 0.966
[1]; [6]
  NF-kB SEAP reporter activity: 0.98

## Nc1nc(-c2ccco2)c2cnn(Cc3ccccc3F)c2n1
[2]; [9]
  NF-kB SEAP reporter activity: 1.05
[2]; [10]
  NF-kB SEAP reporter activity: 1.22

## Nc1nc(-c2ccco2)c2cnn(Cc3ccccc3F)c2n1 (library stock concentration (final ~1000-fold dilution): 10 mM)
[1]; agonist: LPS (TLR4) 0.1 ug/mL
  NF-kB SEAP reporter activity: 1.11
[1]; [4]
  NF-kB SEAP reporter activity: 1.1
[1]; [5]
  NF-kB SEAP reporter activity: 1.03
[1]; [6]
  NF-kB SEAP reporter activity: 1.08

## NS(=O)(=O)c1ccc(NC(=S)N2CCN(C/C=C/c3ccccc3)CC2)cc1
[2]; [9]
  NF-kB SEAP reporter activity: 1.02
[2]; [10]
  NF-kB SEAP reporter activity: 1.1

## NS(=O)(=O)c1ccc(NC(=S)N2CCN(C/C=C/c3ccccc3)CC2)cc1 (library stock concentration (final ~1000-fold dilution): 10 mM)
[1]; agonist: LPS (TLR4) 0.1 ug/mL
  NF-kB SEAP reporter activity: 1.42
[1]; [4]
  NF-kB SEAP reporter activity: 1.17
[1]; [5]
  NF-kB SEAP reporter activity: 0.787
[1]; [6]
  NF-kB SEAP reporter activity: 0.825

## Cl.OCCNCc1ccc(OCc2ccc(F)cc2)c(OCc2ccc(F)cc2)c1
[2]; [11]
  NF-kB SEAP reporter activity: 1.41
[2]; [12]
  NF-kB SEAP reporter activity: 1.5

## Cl.OCCNCc1ccc(OCc2ccc(F)cc2)c(OCc2ccc(F)cc2)c1 (library stock concentration (final ~1000-fold dilution): 10 mM)
[3]; agonist: LPS (TLR4) 0.1 ug/mL
  NF-kB SEAP reporter activity: 0.702
[3]; [4]
  NF-kB SEAP reporter activity: 0.629
[3]; [5]
  NF-kB SEAP reporter activity: 0.301
[3]; [6]
  NF-kB SEAP reporter activity: 0.354

## Cl.N=C(N)NCCCCC(N)C(=O)O (stereo not given)
[2]; [8]
  NF-kB SEAP reporter activity: 1.08

## Cl.N=C(N)NCCCCC(N)C(=O)O (stereo not given) (library stock concentration (final ~1000-fold dilution): 10 mM water)
[1]; agonist: LPS (TLR4) 0.1 ug/mL
  NF-kB SEAP reporter activity: 1.17
[1]; [4]
  NF-kB SEAP reporter activity: 1.12
[1]; [5]
  NF-kB SEAP reporter activity: 1.21
[1]; [6]
  NF-kB SEAP reporter activity: 0.923

## CCCCNc1ncc2c(-c3ccc(CN4CCN(C)CC4)cc3)cn(C3CCC(O)CC3)c2n1.Cl (stereo not given) (library stock concentration (final ~1000-fold dilution): 10 mM)
[3]; agonist: LPS (TLR4) 0.1 ug/mL
  NF-kB SEAP reporter activity: 0.236
[3]; [4]
  NF-kB SEAP reporter activity: 0.351
[3]; [5]
  NF-kB SEAP reporter activity: 0.128
[3]; [6]
  NF-kB SEAP reporter activity: 0.192

## CCCCNc1ncc2c(-c3ccc(CN4CCN(C)CC4)cc3)cn(C3CCC(O)CC3)c2n1.Cl (stereo not given)
[2]; [11]
  NF-kB SEAP reporter activity: 0.547
[2]; [12]
  NF-kB SEAP reporter activity: 0.322

## CN(C)C(=O)Nc1cccc(-c2ccc(N(C)C)cc2)c1 (library stock concentration (final ~1000-fold dilution): 10 mM)
[1]; agonist: LPS (TLR4) 0.1 ug/mL
  NF-kB SEAP reporter activity: 1.52
[1]; [4]
  NF-kB SEAP reporter activity: 1.08
[1]; [5]
  NF-kB SEAP reporter activity: 0.914
[1]; [6]
  NF-kB SEAP reporter activity: 1.01

## CCn1cc(-c2ccnc3[nH]c(-c4cccc(CN(C)C)c4)cc23)c(-c2ccc(NC(=O)N(C)C)cc2)n1
[2]; [9]
  NF-kB SEAP reporter activity: 3.13
[2]; [10]
  NF-kB SEAP reporter activity: 2.67

## CN(C)C(=O)Nc1cccc(-c2ccc(N(C)C)cc2)c1
[2]; [9]
  NF-kB SEAP reporter activity: 0.998
[2]; [10]
  NF-kB SEAP reporter activity: 0.985

## CCn1cc(-c2ccnc3[nH]c(-c4cccc(CN(C)C)c4)cc23)c(-c2ccc(NC(=O)N(C)C)cc2)n1 (library stock concentration (final ~1000-fold dilution): 10 mM)
[1]; agonist: LPS (TLR4) 0.1 ug/mL
  NF-kB SEAP reporter activity: 6.43
[1]; [4]
  NF-kB SEAP reporter activity: 0.432
[1]; [5]
  NF-kB SEAP reporter activity: 1.83
[1]; [6]
  NF-kB SEAP reporter activity: 3.76

## CS(=O)(=O)O.O=C(Nc1cccc(Cl)c1)Nc1ncc(CCNc2ncnc3ccsc23)s1
[2]; [11]
  NF-kB SEAP reporter activity: 0.503
[2]; [12]
  NF-kB SEAP reporter activity: 0.512

## CS(=O)(=O)O.O=C(Nc1cccc(Cl)c1)Nc1ncc(CCNc2ncnc3ccsc23)s1 (library stock concentration (final ~1000-fold dilution): 10 mM)
[3]; agonist: LPS (TLR4) 0.1 ug/mL
  NF-kB SEAP reporter activity: 1
[3]; [4]
  NF-kB SEAP reporter activity: 0.54
[3]; [5]
  NF-kB SEAP reporter activity: 0.153
[3]; [6]
  NF-kB SEAP reporter activity: 0.292

## CCCCCCOc1cc(C)c(O)c(C)c1C (library stock concentration (final ~1000-fold dilution): 10 mM)
[3]; agonist: LPS (TLR4) 0.1 ug/mL
  NF-kB SEAP reporter activity: 0.406
[3]; [4]
  NF-kB SEAP reporter activity: 0.234
[3]; [5]
  NF-kB SEAP reporter activity: 0.154
[3]; [6]
  NF-kB SEAP reporter activity: 0.209

## CCCCCCOc1cc(C)c(O)c(C)c1C
[2]; [11]
  NF-kB SEAP reporter activity: 0.313
[2]; [12]
  NF-kB SEAP reporter activity: 1.36

## c1cc(-c2cnn3cc(-c4ccc(OCCN5CCCCC5)cc4)cnc23)ccn1
[2]; library stock concentration (final ~1000-fold dilution): 2 mM, cytotoxicity flag (confluency mask): not cytotoxic, agonist: Imiquimod (TLR7) […]
  NF-kB SEAP reporter activity: 0.841
[2]; library stock concentration (final ~1000-fold dilution): 2 mM, cytotoxicity flag (confluency mask): not cytotoxic, agonist: MPLA (TLR4) […]
  NF-kB SEAP reporter activity: 1.08

## O=C(NC(C1CC1)C(F)(F)F)c1cc(-c2cnn3cc(-c4ccc(F)cc4)cnc23)cs1 (stereo not given) (library stock concentration (final ~1000-fold dilution): 10 mM)
[1]; agonist: LPS (TLR4) 0.1 ug/mL
  NF-kB SEAP reporter activity: 2.68
[1]; [4]
  NF-kB SEAP reporter activity: 1.73
[1]; [5]
  NF-kB SEAP reporter activity: 2.46
[1]; [6]
  NF-kB SEAP reporter activity: 3.14

## Cl.Cl.c1cc(-c2cnn3cc(-c4ccc(OCCN5CCCCC5)cc4)cnc23)ccn1 (library stock concentration (final ~1000-fold dilution): 10 mM water)
[1]; agonist: LPS (TLR4) 0.1 ug/mL
  NF-kB SEAP reporter activity: 1.69
[1]; [4]
  NF-kB SEAP reporter activity: 0.252
[1]; [5]
  NF-kB SEAP reporter activity: 1.44
[1]; [6]
  NF-kB SEAP reporter activity: 1.92

## c1cc(-c2cnn3cc(-c4ccc(OCCN5CCCCC5)cc4)cnc23)ccn1 (library stock concentration (final ~1000-fold dilution): 2 mM)
[1]; agonist: LPS (TLR4) 0.1 ug/mL
  NF-kB SEAP reporter activity: 1.38
[1]; [4]
  NF-kB SEAP reporter activity: 0.365
[1]; [5]
  NF-kB SEAP reporter activity: 1.32
[1]; [6]
  NF-kB SEAP reporter activity: 1.28

## Cl.Cl.c1cc(-c2cnn3cc(-c4ccc(OCCN5CCCCC5)cc4)cnc23)ccn1
[2]; [7]
  NF-kB SEAP reporter activity: 0.944
[2]; [8]
  NF-kB SEAP reporter activity: 1.2

## O=C(NC(C1CC1)C(F)(F)F)c1cc(-c2cnn3cc(-c4ccc(F)cc4)cnc23)cs1 (stereo not given)
[2]; [9]
  NF-kB SEAP reporter activity: 1.28
[2]; [10]
  NF-kB SEAP reporter activity: 1.98
